About 79,000 compounds went through this panel and 15% of them were active in at least one assay; those are over-represented in the sample as a whole. Calls of active or inactive are those of the source. Cut-off read from the data, not from the text of the source: active = growth inhibition above about 70%; inactive = the rest.
Tests used:
[1] = NCI Yeast Anticancer Drug Screen. Data for the mec2-1 strain (AID 157); details: S. cerevisiae mec2-1 strain, stronger effect = higher value
Procedure, shortened: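 Mutant yeast (mec2-1) grown with compound; growth inhibition relative to vehicle control reported.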

[2] = NCI Yeast Anticancer Drug Screen. Data for the rad14 strain (AID 159);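 note: 0% = growth of vehicle-treated control cultures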; details: S. cerevisiae rad14 strain growth inhibition, stronger effect = higher value
Procedure, shortened: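 DNA repair-defective yeast, compound-exposed; % growth inhibition derived by comparison with vehicle-treated controls.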

[3] = NCI Yeast Anticancer Drug Screen. Data for the sgs1 mgt1 strain (AID 161);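 note: 0% = growth of cultures given vehicle only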; details: S. cerevisiae sgs1 mgt1 strain, stronger effect = higher value
Procedure, shortened: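 Growth of a repair-deficient yeast mutant was monitored after compound treatment and expressed as inhibition relative to vehicle-treated cultures.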

[4] = NCI Yeast Anticancer Drug Screen. Data for the CLN2oe strain (AID 163);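 note: 0% = growth of vehicle-only control cultures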; details: S. cerevisiae CLN2oe strain, stronger effect = higher value
Procedure, shortened: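 Compounds are applied to yeast harbouring a defined cell-cycle control change; reduced growth compared with vehicle-treated controls gives the value.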

[5] = NCI Yeast Anticancer Drug Screen. Data for the cln2 rad14 strain (AID 165);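 note: 0% = growth equal to vehicle treated cultures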; details: S. cerevisiae cln2 rad14 strain, stronger effect = higher value
Procedure, shortened: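 Readout is yeast growth inhibition versus vehicle-treated controls, using a strain with cln2 and rad14 alterations exposed to compound.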

[6] = NCI Yeast Anticancer Drug Screen. Data for the bub3 strain (AID 167); details: S. cerevisiae bub3 mutant strain, stronger effect = higher value
Procedure, shortened: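 In this screen, a yeast mutant lacking normal mitotic checkpoint function is challenged with compound. Relative growth versus vehicle gives the inhibition value.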

[7] = NCI Yeast Anticancer Drug Screen. Data for the wt2 strain (AID 169);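 note: 0% = growth of vehicle-treated yeast cultures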; details: S. cerevisiae wt2 strain growth inhibition, stronger effect = higher value
Procedure, shortened: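 Against vehicle-treated controls, the growth of yeast exposed to each compound was compared, and the inhibition was recorded.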

[8] = NCI Yeast Anticancer Drug Screen. Data for the mlh1 strain (AID 171);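 note: 0% = growth of vehicle-treated control cultures of the same strain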; details: S. cerevisiae mlh1 strain growth inhibition, stronger effect = higher value
Procedure, shortened: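 Measured: yeast growth. Reference: vehicle-treated controls. Organism: strain with a defined alteration affecting DNA damage repair or cell cycle control, treated with compound.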

[9] = NCI Yeast Anticancer Drug Screen. Data for the sgs1 strain (AID 173);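 note: 0% = growth of vehicle-only control cultures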; details: S. cerevisiae sgs1 mutant, stronger effect = higher value
Procedure, shortened: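 Each compound was added to cultures of the altered yeast strain. Growth was recorded, and inhibition was derived by comparison with vehicle controls.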

[10] = NCI Yeast Anticancer Drug Screen. Data for the mlh1 rad18 strain (AID 175); details: S. cerevisiae mlh1 rad18 strain growth inhibition, stronger effect = higher value
Procedure, shortened: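 Genetically defined yeast (DNA repair-deficient) exposed to compounds; growth inhibition determined relative to vehicle.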

[11] = NCI Yeast Anticancer Drug Screen. Data for the rad18 strain (AID 177); details: S. cerevisiae rad18 mutant growth inhibition, stronger effect = higher value
Procedure, shortened: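 Vehicle-treated cultures served as the baseline for scoring compound-induced growth inhibition in DNA-repair-mutant yeast.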

[12] = NCI Yeast Anticancer Drug Screen. Data for the rad52 strain (AID 147);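 note: 0% = growth of vehicle-treated control cultures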; details: S. cerevisiae rad52 mutant growth inhibition, stronger effect = higher value
Procedure, shortened: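 The repair-mutant yeast strain was incubated with compounds, then growth was read and inhibition derived relative to vehicle.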

[13] = NCI Yeast Anticancer Drug Screen. Data for the wt1 strain (AID 149);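 note: 0% = growth of vehicle-treated wt1 cultures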; details: S. cerevisiae wt1 strain (SPY 50644) growth inhibition, stronger effect = higher value
Procedure, shortened: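 wt1 strain grown with compound or vehicle; inhibition taken from the growth difference.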

[14] = NCI Yeast Anticancer Drug Screen. Data for the rad50EPP+ strain (AID 151);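 note: 0% = growth of vehicle-treated control cultures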; details: S. cerevisiae rad50 mutant strain, stronger effect = higher value
Procedure, shortened: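 Vehicle-normalised growth inhibition; rad50EPP+ yeast strain, altered in DNA damage repair, compound-treated.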

[15] = NCI Yeast Anticancer Drug Screen. Data for the rad50 strain (AID 155);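 note: 0% = growth of vehicle-only cultures of the same strain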; details: S. cerevisiae rad50 strain growth inhibition, stronger effect = higher value
Procedure, shortened: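 DNA repair mutant yeast, compound exposure, growth read-out; inhibition is taken relative to vehicle.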

[16] = at 5.0 µM (retest, dose inferred, filed as 0.5)
[17] = at 50.0 µM (retest, dose inferred, filed as 5.0)

Measured: growth inhibition

C/C=C/[P+](c1ccccc1)(c1ccccc1)c1ccccc1
inactive: [2]; at 1.2 µM 30% | [2]; at 3.7 µM 27% | [2]; at 11.0 µM 28% | [2]; at 33.0 µM 63% | [3]; [16] 20% | [4]; at 1.2 µM 16% | [4]; at 3.7 µM 13% | [4]; at 11.0 µM 29% | [4]; at 33.0 µM 30% | [5]; [16] 9% | [5]; [17] 16% | [5]; at 50.0 µM 52.6% | [6]; at 1.2 µM 15% | [6]; at 3.7 µM 29% | [6]; [16] 25% | [6]; at 11.0 µM 49% | [6]; at 33.0 µM 67% | [7]; at 1.2 µM -1% | [7]; at 3.7 µM 12% | [7]; at 11.0 µM 18% | [7]; at 33.0 µM 47% | [8]; at 1.2 µM 30% | [8]; at 3.7 µM 43% | [8]; at 11.0 µM 63% | [8]; at 33.0 µM 68% | [9]; at 1.2 µM 19% | [9]; at 3.7 µM 31% | [9]; at 11.0 µM 55% | [9]; at 33.0 µM 61% | [10]; [16] 33% | [10]; [17] 63% | [11]; at 1.2 µM 58% | [11]; at 3.7 µM 67% | [11]; at 11.0 µM 68%
active: [1]; at 100.0 µM 91% | [2]; at 100.0 µM 97% | [3]; [17] 73% | [3]; at 50.0 µM 78.3% | [4]; at 100.0 µM 78% | [6]; [17] 86% | [6]; at 50.0 µM 78.6% | [6]; at 100.0 µM 90% | [7]; at 100.0 µM 87% | [8]; at 100.0 µM 92% | [9]; at 100.0 µM 89% | [10]; at 50.0 µM 87.8% | [11]; at 33.0 µM 90% | [11]; at 100.0 µM 94%

OC(CN1CCCCC1)c1cc(Cl)c(Cl)c(Cl)c1 (stereo unspecified)
active: [6]; at 50.0 µM 70.8%
inactive: [12]; at 1.2 µM 3% | [12]; at 3.7 µM 11% | [12]; at 11.0 µM 17% | [12]; at 33.0 µM 28% | [12]; at 100.0 µM 40% | [13]; at 1.2 µM 4% | [13]; at 3.7 µM 9% | [13]; at 11.0 µM 6% | [13]; at 33.0 µM 6% | [13]; at 100.0 µM 14% | [14]; at 1.2 µM 3% | [14]; at 3.7 µM 8% | [14]; at 11.0 µM 10% | [14]; at 33.0 µM 7% | [14]; at 100.0 µM 1% | [15]; at 1.2 µM 5% | [15]; at 3.7 µM 13% | [15]; [16] 2% | [15]; at 11.0 µM 11% | [15]; at 33.0 µM 20% | [15]; [17] 41% | [15]; at 50.0 µM 38.4% | [15]; at 100.0 µM 36% | [1]; at 1.2 µM 5% | [1]; at 3.7 µM 11% | [1]; [16] 2% | [1]; at 11.0 µM 15% | [1]; at 33.0 µM 24% | [1]; [17] 49% | [1]; at 50.0 µM 32.2% | [1]; at 100.0 µM 38% | [2]; at 1.2 µM 9% | [2]; at 3.7 µM 25% | [2]; at 11.0 µM 33% | [2]; at 33.0 µM 28% | [2]; at 100.0 µM 39% | [3]; [16] 12% | [3]; [17] 49% | [3]; at 50.0 µM 57.1% | [4]; at 1.2 µM 7% | [4]; at 3.7 µM 8% | [4]; at 11.0 µM 32% | [4]; at 33.0 µM 47% | [4]; at 100.0 µM 57% | [5]; [16] 8% | [5]; [17] 35% | [5]; at 50.0 µM 51.6% | [6]; at 1.2 µM 3% | [6]; at 3.7 µM 9% | [6]; [16] 4% | [6]; at 11.0 µM 25% | [6]; at 33.0 µM 38% | [6]; [17] 38% | [6]; at 100.0 µM 53% | [7]; at 1.2 µM 3% | [7]; at 3.7 µM 8% | [7]; at 11.0 µM 10% | [7]; at 33.0 µM 12% | [7]; at 100.0 µM 15% | [8]; at 1.2 µM 5% | [8]; at 3.7 µM 7% | [8]; at 11.0 µM 17% | [8]; at 33.0 µM 18% | [8]; at 100.0 µM 21% | [9]; at 1.2 µM 6% | [9]; at 3.7 µM 14% | [9]; at 11.0 µM 20% | [9]; at 33.0 µM 27% | [9]; at 100.0 µM 37% | [10]; [16] 14% | [10]; [17] 43% | [10]; at 50.0 µM 50.4% | [11]; at 1.2 µM 5% | [11]; at 3.7 µM 13% | [11]; at 11.0 µM 8% | [11]; at 33.0 µM 14% | [11]; at 100.0 µM 22%

— PubChem BioAssay (NCI)
